About 79,000 compounds went through this panel and 15% of them were active in at least one assay; those are over-represented in the sample as a whole. Activity calls are given as the source filed them. Rule as the data show it: active = growth inhibition above about 70%; inactive = the rest.
Legend:
[1] = NCI Yeast Anticancer Drug Screen. Data for the rad52 strain (AID 147);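 also: 0% = growth of vehicle-treated control cultures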; settings: S. cerevisiae rad52 mutant growth inhibition, active compounds read high
Method in brief: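 Screen used a yeast mutant impaired in DNA repair. After compound exposure, growth was measured. Values reflect inhibition compared with vehicle-treated cells.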

[2] = NCI Yeast Anticancer Drug Screen. Data for the wt1 strain (AID 149);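 also: 0% = growth of vehicle-treated wt1 cultures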; settings: S. cerevisiae wt1 strain (SPY 50644) growth inhibition, active compounds read high
Method in brief: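 Yeast wt1 strain exposed to compounds; growth inhibition measured relative to vehicle-treated controls.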

[3] = NCI Yeast Anticancer Drug Screen. Data for the rad50EPP+ strain (AID 151);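 also: 0% = growth of vehicle-treated control cultures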; settings: S. cerevisiae rad50 mutant strain, active compounds read high
Method in brief: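 Exposing the rad50EPP+ strain to each compound, growth was compared with vehicle-only cultures to give inhibition.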

[4] = NCI Yeast Anticancer Drug Screen. Data for the mgt1 strain (AID 153); settings: S. cerevisiae mgt1 mutant growth inhibition, active compounds read high
Method in brief: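 Genetically defined yeast (mgt1) treated with compound; inhibition of growth expressed against vehicle-treated controls.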

[5] = NCI Yeast Anticancer Drug Screen. Data for the rad50 strain (AID 155);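 also: 0% = growth of vehicle-only cultures of the same strain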; settings: S. cerevisiae rad50 strain growth inhibition, active compounds read high
Method in brief: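 Yeast carrying a defined DNA repair defect were exposed to test compounds, and growth was compared with vehicle-treated controls to give percent inhibition.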

[6] = NCI Yeast Anticancer Drug Screen. Data for the mec2-1 strain (AID 157); settings: S. cerevisiae mec2-1 strain, active compounds read high
Method in brief: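 Readout is yeast growth inhibition, normalised to vehicle-treated controls, in the mec2-1 strain exposed to compound.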

[7] = NCI Yeast Anticancer Drug Screen. Data for the rad14 strain (AID 159);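 also: 0% = growth of vehicle-treated control cultures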; settings: S. cerevisiae rad14 strain growth inhibition, active compounds read high
Method in brief: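 Yeast cells carrying a defined DNA-repair defect were exposed to compounds, and growth inhibition was calculated relative to vehicle-treated control cultures.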

[8] = NCI Yeast Anticancer Drug Screen. Data for the sgs1 mgt1 strain (AID 161);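 also: 0% = growth of cultures given vehicle only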; settings: S. cerevisiae sgs1 mgt1 strain, active compounds read high
Method in brief: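 Compounds are added to genetically altered yeast, and growth is compared with cultures given vehicle alone to give percent inhibition.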

[9] = NCI Yeast Anticancer Drug Screen. Data for the CLN2oe strain (AID 163);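 also: 0% = growth of vehicle-only control cultures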; settings: S. cerevisiae CLN2oe strain, active compounds read high
Method in brief: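 Values reflect how much compound exposure reduced yeast growth, referenced to vehicle-exposed cells. Assay organism is a strain with a defined genetic change affecting cell-cycle control.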

[10] = NCI Yeast Anticancer Drug Screen. Data for the cln2 rad14 strain (AID 165);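 also: 0% = growth equal to vehicle treated cultures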; settings: S. cerevisiae cln2 rad14 strain, active compounds read high
Method in brief: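 Relative to vehicle controls, growth inhibition of compound-treated cln2 rad14 yeast was recorded.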

[11] = NCI Yeast Anticancer Drug Screen. Data for the bub3 strain (AID 167); settings: S. cerevisiae bub3 mutant strain, active compounds read high
Method in brief: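 Compounds were applied to a genetically altered yeast strain carrying a cell-cycle control defect. Growth inhibition was scored against vehicle-treated controls.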

[12] = NCI Yeast Anticancer Drug Screen. Data for the wt2 strain (AID 169);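 also: 0% = growth of vehicle-treated yeast cultures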; settings: S. cerevisiae wt2 strain growth inhibition, active compounds read high
Method in brief: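 Values express reduction in yeast growth under compound treatment, referenced to vehicle-treated cells.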

[13] = NCI Yeast Anticancer Drug Screen. Data for the mlh1 strain (AID 171);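 also: 0% = growth of vehicle-treated control cultures of the same strain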; settings: S. cerevisiae mlh1 strain growth inhibition, active compounds read high
Method in brief: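 Steps: expose the defined-mutant yeast strain to compound; expose a parallel culture to vehicle; measure growth; express compound effect as inhibition relative to the vehicle culture.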

[14] = NCI Yeast Anticancer Drug Screen. Data for the sgs1 strain (AID 173);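 also: 0% = growth of vehicle-only control cultures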; settings: S. cerevisiae sgs1 mutant, active compounds read high
Method in brief: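 Treat defined-mutant yeast with compound; measure growth; calculate inhibition relative to vehicle-treated cells.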

[15] = NCI Yeast Anticancer Drug Screen. Data for the mlh1 rad18 strain (AID 175); settings: S. cerevisiae mlh1 rad18 strain growth inhibition, active compounds read high
Method in brief: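 Test agents were incubated with a yeast strain of defined genotype (DNA damage repair defect). Inhibition of growth was derived by comparison with vehicle-exposed cultures.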

[16] = NCI Yeast Anticancer Drug Screen. Data for the rad18 strain (AID 177); settings: S. cerevisiae rad18 mutant growth inhibition, active compounds read high
Method in brief: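 A genetically defined yeast mutant impaired in DNA damage repair was treated with test compounds, then its growth was measured against cultures receiving vehicle alone.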

[17] = at 5.0 µM (retest, dose inferred, filed as 0.5)
[18] = at 50.0 µM (retest, dose inferred, filed as 5.0)

Measured: growth inhibition

Fc1ccc(NC(=S)SCc2ccc3c(c2)OCO3)cc1F
inactive: [1]; at 1.2 µM 15% | [1]; at 3.7 µM 9% | [2]; at 1.2 µM 6% | [2]; at 3.7 µM 6% | [2]; at 11.0 µM 66% | [3]; at 1.2 µM 0% | [3]; at 3.7 µM 27% | [4]; at 1.2 µM -3% | [4]; at 3.7 µM 12% | [4]; at 11.0 µM 61% | [5]; at 1.2 µM -9% | [5]; at 3.7 µM 22% | [5]; [17] 23% | [5]; at 11.0 µM 57% | [6]; at 1.2 µM -10% | [6]; at 3.7 µM 2% | [6]; [17] -7% | [6]; at 11.0 µM 49% | [7]; at 1.2 µM -9% | [7]; at 3.7 µM 20% | [7]; at 11.0 µM 65% | [8]; [17] 31% | [9]; at 1.2 µM 8% | [9]; at 3.7 µM 28% | [9]; at 11.0 µM 40% | [10]; [17] 21% | [11]; at 1.2 µM -19% | [11]; at 3.7 µM -11% | [11]; [17] 35% | [11]; at 11.0 µM 42% | [12]; at 1.2 µM -2% | [12]; at 3.7 µM 19% | [12]; at 11.0 µM 58% | [13]; at 1.2 µM -29% | [13]; at 3.7 µM -28% | [13]; at 11.0 µM 53% | [14]; at 1.2 µM -17% | [14]; at 3.7 µM -13% | [14]; at 11.0 µM 59% | [15]; [17] 6% | [16]; at 1.2 µM 20% | [16]; at 3.7 µM 34%
active: [1]; at 11.0 µM 71% | [1]; at 33.0 µM 98% | [1]; at 100.0 µM 97% | [2]; at 33.0 µM 98% | [2]; at 100.0 µM 97% | [3]; at 11.0 µM 96% | [3]; at 33.0 µM 99% | [3]; at 100.0 µM 99% | [4]; at 33.0 µM 99% | [4]; at 100.0 µM 96% | [5]; at 33.0 µM 99% | [5]; [18] 97% | [5]; at 50.0 µM 92.2% | [5]; at 100.0 µM 98% | [6]; at 33.0 µM 99% | [6]; [18] 99% | [6]; at 50.0 µM 91.7% | [6]; at 100.0 µM 98% | [7]; at 33.0 µM 99% | [7]; at 100.0 µM 94% | [8]; [18] 99% | [8]; at 50.0 µM 92.5% | [9]; at 33.0 µM 99% | [9]; at 100.0 µM 98% | [10]; [18] 99% | [10]; at 50.0 µM 91.8% | [11]; at 33.0 µM 98% | [11]; [18] 99% | [11]; at 50.0 µM 91.8% | [11]; at 100.0 µM 98% | [12]; at 33.0 µM 99% | [12]; at 100.0 µM 94% | [13]; at 33.0 µM 99% | [13]; at 100.0 µM 96% | [14]; at 33.0 µM 99% | [14]; at 100.0 µM 96% | [15]; [18] 98% | [15]; at 50.0 µM 90.5% | [16]; at 11.0 µM 73% | [16]; at 33.0 µM 100% | [16]; at 100.0 µM 98%

CN=C(N)N/N=C/c1ccc2c(c1)Cc1ccccc1-2
inactive: [1]; at 1.2 µM 6% | [1]; at 3.7 µM 19% | [1]; at 11.0 µM 20% | [1]; at 33.0 µM 31% | [2]; at 1.2 µM 0% | [2]; at 3.7 µM 17% | [2]; at 11.0 µM 4% | [2]; at 33.0 µM 8% | [2]; at 100.0 µM 44% | [3]; at 1.2 µM -6% | [3]; at 3.7 µM 12% | [3]; at 11.0 µM 23% | [3]; at 33.0 µM 32% | [4]; at 1.2 µM -11% | [4]; at 3.7 µM -2% | [4]; at 11.0 µM 1% | [4]; at 33.0 µM 14% | [5]; at 1.2 µM -7% | [5]; at 3.7 µM -9% | [5]; [17] 10% | [5]; at 11.0 µM -12% | [5]; at 33.0 µM -2% | [5]; [18] 64% | [6]; at 1.2 µM 9% | [6]; at 3.7 µM -4% | [6]; [17] 6% | [6]; at 11.0 µM -5% | [6]; at 33.0 µM -13% | [6]; at 50.0 µM 23.1% | [6]; at 100.0 µM 60% | [7]; at 1.2 µM -1% | [7]; at 3.7 µM -14% | [7]; at 11.0 µM -21% | [7]; at 33.0 µM -16% | [8]; [17] 24% | [8]; at 50.0 µM 30.2% | [9]; at 1.2 µM -90% | [9]; at 3.7 µM -34% | [9]; at 11.0 µM -16% | [9]; at 33.0 µM -5% | [10]; [17] -5% | [10]; [18] 27% | [10]; at 50.0 µM 19.8% | [11]; at 1.2 µM -15% | [11]; at 3.7 µM -4% | [11]; [17] 30% | [11]; at 11.0 µM -8% | [11]; at 33.0 µM 3% | [11]; at 50.0 µM 22.4%
active: [1]; at 100.0 µM 94% | [3]; at 100.0 µM 97% | [4]; at 100.0 µM 92% | [5]; at 50.0 µM 72.8% | [5]; at 100.0 µM 92% | [6]; [18] 92% | [7]; at 100.0 µM 88% | [8]; [18] 83% | [9]; at 100.0 µM 80% | [11]; [18] 100% | [11]; at 100.0 µM 73%

— PubChem BioAssay (NCI)
